High-throughput results from PubChem BioAssay.
Rows were chosen to be rich in hits. Some 12% of all compounds tested hit in one or more screens of this group.
HP1b binding inh: HP1-beta chromodomain-methylated histone interaction inhibition; 0.56% of 390,000 active; AlphaScreen HP1-beta / biotin-H3K9me3 peptide binding; Potency, µM (titrated, usually from 114 µM), hits mostly inhibitors; also: nearly all actives have a fitted effect of over 70% in size
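AlphaScreen: HP1-beta (50 nM) preformed 30 min with biotin-H3(1-18)K9me3 peptide (50 nM) in PBS pH 7.4, 0.01% Tween-20. Compound added for 30 min at RT, then streptavidin donor/nickel chelate acceptor beads (10 ug/mL) for 30 min.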
BAZ2B block: inhibitors of human BAZ2B bromodomain. Potency, µM (highest dose often 114 µM), actives largely listed as inhibitors. 4.4% of 360,000 active. AlphaScreen BAZ2B-H3K14Ac peptide displacement; also: nearly all actives have a fitted effect of over 60% in size
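Compounds, titrated to a top concentration of 110 uM, were incubated 30 min at room temperature with preformed BAZ2B/acetyl-K14 H3 peptide complex (50 nM each). Proximity signal was measured by AlphaScreen after 20 min with beads.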
TDP1 block: inhibitors of human tyrosyl-DNA phosphodiesterase TDP1. Q9NUW8. recombinant TDP1, AlphaScreen DNA substrate cleavage. Potency, µM (top dose mostly 130 µM), actives largely listed as inhibitors. 0.28% of 350,000 active. AID 485290; also: nearly all actives have a fitted effect of over 40% in size
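Compounds were preincubated with Tdp1 (1 nM final) for 15 min at room temperature before substrate (15 nM final) started a 5 min reaction; beads (10 ug/ml final) were then added for 10 min before AlphaScreen detection.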
G9a block: blocks human histone lysine methyltransferase G9a; G9a H3K9 monomethylation, AlphaScreen, 2 h; 8.8% of 350,000 active; Potency, µM (titrated, usually from 102 µM), actives largely listed as inhibitors; Q96KQ7; also: nearly all actives have a fitted effect of over 75% in size
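Signal arises when biotinylated H3K9 peptide, once monomethylated, bridges streptavidin donor and antibody-captured acceptor beads. Enzyme at 20 nM was preincubated 15 min with test compounds; peptide 500 nM and SAM 20 uM then reacted for 2 h.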
Sfp inh: Sfp phosphopantetheinyl transferase inhibition. Biochemical Sfp PPTase activity, qHTS. Potency, µM, actives largely listed as inhibitors. 3.5% of 310,000 active;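 also: the enzyme is Sfp with the accession as filed and its product quenches rhodamine fluorescence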
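Fluorescence-quenching assay: 15 nM Sfp-PPTase preincubated 15 min at room temperature with compound, then 5 uM rhodamine-CoA and 12.5 uM BHQ-2-labelled YbbR peptide added. Fluorescence (ex 525/em 598 nm) read at start and after 30 min; difference gives rate.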
JMJD2A Tudor inh: blocks the human JMJD2A Tudor domain | O75164 | AlphaScreen JMJD2A-Tudor / H3K4me3 peptide binding | Potency, µM (top dose mostly 114 µM), usual class: inhibitors | 4.4% of 390,000 active | AID 504339; also: nearly all actives have a fitted effect of over 50% in size
A number is an active result; [ ] = remark or other dose. Calls follow the shape of the dose curve; as a rule, active = well fitted curve in the direction sought with a large enough effect; inconclusive = small, poorly fitted or top-dose-only effect, or another doubt; inactive = no such curve, though single readings can be large; an effect the other way counts as inactive or inconclusive.

Results for CCOc1ccc(CN2CCNC(=O)C2CC(=O)NCc2cc(C)n(C)n2)cc1 (stereo unspecified) ?
HP1b binding inh: inactive; BAZ2B block: inactive; TDP1 block: inactive; G9a block: 40µM; Sfp inh: inactive; JMJD2A Tudor inh: inactive

How did COc1cccc(/C(O)=C2/C(=O)C(=O)N(CCN3CCOCC3)C2c2cccs2)c1 (stereo unspecified) do in these assays?
HP1b binding inh: inactive; BAZ2B block: inactive; TDP1 block: inactive; G9a block: 44.7µM; Sfp inh: inactive; JMJD2A Tudor inh: inconclusive

What do the screens show for `CCCOc1cccc(C2C(C(=O)c3ccco3)=C(O)C(=O)N2CCN(CC)CC)c1` (stereo unspecified)?
HP1b binding inh: inactive; BAZ2B block: inactive; TDP1 block: inactive; G9a block: inconclusive; Sfp inh: inactive; JMJD2A Tudor inh: inactive

How did COc1ccc(NC(=O)c2cc(S(=O)(=O)N3CCOCC3)ccc2C)cc1S(=O)(=O)N1CCCCC1 do in these assays?
HP1b binding inh: inactive; JMJD2A Tudor inh: inactive

What do the screens show for `C#CCOCCOCCOCCNc1nc(N2CCN(C(=O)CCCCCCCCCCNC(=O)[C@@H](CCSC)n3cc(CCO)nn3)CC2)nc(N2CCN(C(=O)CCCCCCCCCCNC(=O)[C@H](CCSC)n3cc(CCO)nn3)CC2)n1`?
HP1b binding inh: inactive; BAZ2B block: inactive; TDP1 block: inactive; G9a block: inactive[2.33 µM]; JMJD2A Tudor inh: inactive

What do the screens show for `COc1ccc(C(=O)NCC(=O)N2CCC(Cc3ccccc3)CC2)cc1OC`?
HP1b binding inh: inactive; BAZ2B block: inactive; TDP1 block: inactive; G9a block: inactive; JMJD2A Tudor inh: inactive

Results for COc1ccccc1Cc1nc2ccccc2nc1SCC(=O)NCc1ccc(F)cc1 ?
HP1b binding inh: inactive; BAZ2B block: inactive; TDP1 block: inactive; G9a block: inactive; JMJD2A Tudor inh: inactive

Results for CCC(C)c1ccc(S(=O)(=O)N2CCN(C(C)C(=O)NC3CCCC3)CC2)cc1 (stereo unspecified) ?
HP1b binding inh: inactive; BAZ2B block: inactive; TDP1 block: inactive; G9a block: inactive[12.7 µM]; JMJD2A Tudor inh: inactive

What do the screens show for `CCc1noc(C)c1C(=O)N1CCCSC1=Nc1ccccc1C(C)C`?
HP1b binding inh: inactive; BAZ2B block: inactive; TDP1 block: inactive; G9a block: inactive; JMJD2A Tudor inh: inactive

What do the screens show for `CCOc1ccc(CCNC(=O)CCc2cn(Cc3ccc(F)cc3)c3ccccc23)cc1`?
HP1b binding inh: inactive; BAZ2B block: inactive; TDP1 block: inactive; G9a block: inactive; JMJD2A Tudor inh: inactive

Results for Cc1cccc(C)c1NC(=O)CNC(=O)c1cccnc1 ?
HP1b binding inh: inactive; BAZ2B block: inactive; TDP1 block: inactive; G9a block: 79µM; Sfp inh: inactive; JMJD2A Tudor inh: inactive

Results for Cc1ccc(Sc2ccc(N3CCCC(C(=O)Nc4ccc(Br)cc4)C3)nn2)cc1 (stereo unspecified) ?
HP1b binding inh: inactive; BAZ2B block: inactive; TDP1 block: inactive; G9a block: inactive; JMJD2A Tudor inh: inactive

What do the screens show for `COc1ccc(N2CCN(c3ncnc4onc(-c5ccc(F)cc5)c34)CC2)cc1`?
HP1b binding inh: inactive; BAZ2B block: inactive; TDP1 block: inactive; G9a block: 18µM; JMJD2A Tudor inh: inconclusive

Results for CCOCCCn1c(SCC(=O)Nc2ccc(NC(C)=O)cc2)nc2ccccc2c1=O ?
HP1b binding inh: inactive; BAZ2B block: inactive; TDP1 block: inactive; G9a block: inactive; Sfp inh: inactive; JMJD2A Tudor inh: inactive

How did Cc1ccc(NS(=O)(=O)c2ccc3[nH]c4c(c3c2)CCCCC4)cc1 do in these assays?
HP1b binding inh: inactive; BAZ2B block: inactive; TDP1 block: inactive; G9a block: 14.1µM; JMJD2A Tudor inh: inconclusive

Results for N#CC1=C2SCC(O)(c3ccccc3)N2C(=O)CC1c1ccccc1 (stereo unspecified) ?
HP1b binding inh: inactive; BAZ2B block: inconclusive; TDP1 block: inactive; G9a block: 40µM; Sfp inh: 56µM; JMJD2A Tudor inh: inactive

How did CC(=O)c1cccc(N=Cc2c(O)ccc3ccccc23)c1 do in these assays?
HP1b binding inh: inactive; BAZ2B block: inconclusive; G9a block: 1.6µM; Sfp inh: inactive; JMJD2A Tudor inh: 71µM

Results for COc1ccccc1/C=C/C=N/NC(=O)c1cccs1 ?
HP1b binding inh: inactive; BAZ2B block: inactive; TDP1 block: inactive; G9a block: inactive; Sfp inh: inactive; JMJD2A Tudor inh: inactive

What do the screens show for `CCOc1ccccc1-c1nc(-c2ccncc2)no1`?
HP1b binding inh: inactive; BAZ2B block: inconclusive; TDP1 block: inactive; G9a block: inactive; Sfp inh: inactive; JMJD2A Tudor inh: inactive

Results for COc1ccc(C(C(=O)Nc2ccc(C(C)C)cc2)N(C)C(=O)c2ccc(=O)[nH]c2)cc1 (stereo unspecified) ?
HP1b binding inh: inactive; BAZ2B block: inactive; TDP1 block: inactive; G9a block: inactive; Sfp inh: inactive; JMJD2A Tudor inh: 50µM

What do the screens show for `O=C1c2ccccc2NC(c2cc(Cl)cc(Cl)c2O)N1Cc1cccnc1` (stereo unspecified)?
HP1b binding inh: inactive; BAZ2B block: inconclusive; G9a block: 79µM; Sfp inh: inactive; JMJD2A Tudor inh: inactive

Results for Cc1cc(Cl)c2c(c1)[C@]1(C(=O)N2)[C@@H]2C(=O)N(Cc3ccccc3)C(=O)[C@@H]2[C@@H]2CCCN21 ?
HP1b binding inh: inactive; BAZ2B block: inconclusive; TDP1 block: inactive; G9a block: 45µM; Sfp inh: inactive; JMJD2A Tudor inh: inactive

What do the screens show for `CC1CCCCN1C(=O)CSc1nc2ccccc2nc1Cc1ccccc1` (stereo unspecified)?
HP1b binding inh: inactive; BAZ2B block: inactive; TDP1 block: inactive; G9a block: inactive; JMJD2A Tudor inh: inactive

What do the screens show for `C/C(=N\NC(=O)CNc1ccc(F)cc1)c1cc2ccccc2o1`?
HP1b binding inh: inactive; BAZ2B block: inconclusive; TDP1 block: inactive; G9a block: inconclusive; Sfp inh: inactive; JMJD2A Tudor inh: inconclusive

Results for O=C1CC(c2ccco2)Cc2nc(N3CCc4ccccc4C3)ncc21 (stereo unspecified) ?
HP1b binding inh: inactive; BAZ2B block: inconclusive; TDP1 block: inactive; G9a block: 45µM; Sfp inh: 25µM; JMJD2A Tudor inh: inactive

What do the screens show for `O=C(CNC(=O)c1ccccc1)N[C@H](C(=O)Nc1cc(C(F)(F)F)ccc1Cl)c1ccccc1`?
TDP1 block: inactive; JMJD2A Tudor inh: inactive

Results for CCOC(=O)CNC1CC(=O)N(c2cccc(Cl)c2)C1=O (stereo unspecified) ?
HP1b binding inh: inactive; BAZ2B block: inactive; TDP1 block: inactive; G9a block: 10µM; Sfp inh: inactive; JMJD2A Tudor inh: inconclusive

What do the screens show for `COc1ccc(OC)c(CN2CCCCCC2)c1`?
HP1b binding inh: inconclusive; BAZ2B block: 79µM; G9a block: 45µM; Sfp inh: inactive; JMJD2A Tudor inh: 14µM

What do the screens show for `Cc1ccccc1C(=O)NNC1=NCCC1`?
HP1b binding inh: inactive; BAZ2B block: inconclusive; TDP1 block: inactive; G9a block: 2µM; Sfp inh: inactive; JMJD2A Tudor inh: 1.6µM
